Reference: the supplement of paper PMC6555819

Legend:
Test in all cases: PBM binding z-score (relative to random genomic background probes); higher = stronger binding; sequences stand for … in GC…GCGATTGACAGCGTAGAATGAAGG
[1] = tested on: RARb homodimer (NR concentration 270 nM)
Method in brief: (§1)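 The probes on custom Agilent 4×180K protein-binding microarrays were double-stranded, with 34-nt variable regions bearing direct-repeat seeds, single-nucleotide variants, half-site ablations and random human genomic background sequences. Incubation lasted 1 h with ligand-free nuclear receptor dimers in PBS pH 7.4, 2% milk, 0.02% Triton X-100, 1 mM DTT, 0.2 mg/mL BSA and 0.4 mg/ml salmon testes DNA. Antibodies against each partner (one per run) detected bound dimers, and fluorescence scans were regression-normalized. Binding z-scores take the random background probes as reference.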

[2] = tested on: RARg:RXRa (NR concentration 270 nM, RXRa partner concentration 90 nM)
Method in brief: as §1

[3] = tested on: RARg homodimer (NR concentration 270 nM)
Method in brief: as §1

[4] = tested on: RXRa DBDmut IVT, anti-RXR (DBD mutation: RXRa K156A/R161A, NR concentration 90 nM)
Method in brief: as §1

[5] = tested on: RXRa homodimer (NR concentration 180 nM)
Method in brief: as §1

[6] = tested on: THRa:RXRa (NR concentration 90 nM, RXRa partner concentration 90 nM)
Method in brief: as §1

[7] = tested on: THRa homodimer (NR concentration 90 nM)
Method in brief: as §1

[8] = tested on: VDR homodimer (NR concentration 270 nM)
Method in brief: as §1

Sequence	PBM binding z-score [1]	PBM binding z-score [2]	PBM binding z-score [3]	PBM binding z-score [4]	PBM binding z-score [5]	PBM binding z-score [6]	PBM binding z-score [7]	PBM binding z-score [8]
AGTACAGGGTCACTAGGCCAGAGTAGGTACGAAT	3.49	5.25	5.26	2.61	5.43	3.41	1.04	2.39
CGTCCAAGCTCAAAGGTCAGTGAAGAGATGACGG	4.4	4.58	5.11	0.306	4.05	2.33	0.0443	0.215
ACAGACAGGTGAGTGAAGGTAACTTAGCTGGACG	-0.0414	0.357	0.463	-0.514	0.233	1.46	-0.186	-0.226
ATCGAGAGGTCGAGGTGAGTATAGAGAAAGGGAA	2.04	3.39	3.48	1.2	3.51	2.76	0.486	0.635
CGAACTAGGTCATCTAGGACAGTGAATACATTGA	2.74	4.13	4.96	2.2	2.99	3.3	1.49	1.48
GCGACTGGGGCATCAGCAGGTTACGATAACTTAA	0.928	0.837	0.545	-0.13	0.313	0.816	-0.273	-0.435
CGAACTAGGTCATCCAGGACAGTAAATACATTGA	2.98	4.05	4.72	2.51	2.89	3.58	2.2	2.45
CGTCCAAGGCCAAAGGTCAGTGAAGAGATGACGG	4.6	5.87	5.18	1.13	5.47	3.24	0.341	0.884
ATCTCTAGGAAACAAGTTCAGTGAAAGAGAGGAC	1.32	1	0.918	0.688	0.725	0.835	0.164	2.27
GGATCGAGGGCAAGTTGATAGCAGAGTTTGATGG	1.54	1.6	1.96	1.95	0.72	1.26	0.374	2.06
TAGCTTAGGTCATTGGGCCAGTATAGTACGCATC	3.1	4.29	4.56	2.23	3.26	3.37	2.15	1.36
ATCTCTAGGTACAGTTCAGTGAAAGATCGATAGA	0.899	0.55	0.987	1.95	0.449	0.634	0.0799	1.77
CCGACTGAGGCAAAGGTTACCATACTCAGTACGA	1.76	1.73	1.29	0.393	2.61	1.54	0.023	-0.216
AGCACGAGGGCAATGAGTTGATAGCACGGGTGGC	0.927	1.16	1.72	2.14	0.851	0.817	-0.487	3.16
AATACAGGGTCATCGTAGGCCAGAGGACGCACAG	3.8	5.78	5.21	3.64	7.03	4.56	1.75	3.53
CGAACTAGGTCATCCATGACAGTGAATACATTGA	2.92	4	4.72	2.04	2.97	2.84	0.683	1.17
GCGAGCAGGCCATTTGGGTCACTCAATGACGGGC	1.96	1.09	1.37	0.115	0.824	1.85	0.687	0.921
TCTTGTAGGTCAAGCAGGTTAAGAAAGCCTGAGT	3.48	4.8	5.5	1.7	4.02	3.08	0.641	1.49
TCGACTAGGTTACCAATGGGGCATTCAGCTTTCT	1.02	1.16	0.432	1.07	0.661	0.557	0.42	-0.0453
CCTACTGGGCCACGACAGGTCATTGATTCAGTGA	2.31	1.95	1.52	-0.438	1.56	2.74	0.324	0.706
ACTAGTTGGTCAGCTGAGATCACACACAATTCGG	0.406	0.638	0.88	0.396	0.449	0.991	-0.107	-0.0701
GGAACAAGGGCAAGTTGATAGCAGAGTTTGATGG	1.92	1.5	2.02	1.47	0.773	1.14	0.372	1.27
TCCAGTAGGTTAGGGGCATTCAGAATGGCGTCGA	0.983	0.561	0.313	1.16	1.06	0.915	0.179	0.877
CCTGCTAGGTCATGGTCAGATAATCTACAGTATG	3.05	3.94	4.66	1.69	3.04	3.1	1.49	0.43
CATACAGGGTCAGCTAGGCCAGAGAAGGGACGGC	3.35	4.63	5.1	1.74	4.46	2.99	0.568	1.67
GCTGCTAGGTCCACTGATGGTCAGCTAAAGCTCG	0.602	-0.251	-0.0766	0.741	-0.741	-0.256	-0.767	-0.434

Sequence	PBM binding z-score [1]	PBM binding z-score [2]	PBM binding z-score [3]	PBM binding z-score [4]	PBM binding z-score [5]	PBM binding z-score [6]	PBM binding z-score [7]	PBM binding z-score [8]
CTCGAAAGGTCGGTTGCGGTGAGTATACGGATAA	1.91	2.44	2.59	1.06	2.06	3.27	-0.0628	0.294
CAAACTAGGTCAAGATGTCAAAGTCCGCTTCCCG	3.53	4.72	5.27	1.76	3.43	2.86	1.04	0.881
GCTCGGAGGACAAGGTCAGAGATTTGTCCGTAGA	2.83	2.84	3.13	0.212	2.23	2.82	1.51	0.17
ATCTCTAGGTCAAGATAGTTCAGTGAATGCAAAT	3.89	4.63	5.48	1.58	3.14	3.35	1.71	1.73
AGAACTAGGGCAATGAGTTGATAGCACGGGTGGC	0.411	0.47	0.889	0.324	0.422	0.157	-0.177	1.02
CATCGGAGGACAGAAGGTCAGAGCTGTCCGCTTT	3.44	3.28	2.93	-0.108	1.8	2.07	0.044	0.139
ATACCAAGGTGATCGTGAAGTCGTTGATACTAAC	0.398	0.416	0.171	0.398	0.357	1.01	0.796	0.18
ATAGACAGGTGAGTGAAGGTAACTCAGCTGGACG	0.264	0.515	0.582	-0.459	0.665	1.68	-0.333	-0.359
GTACCAAGATGAATAGGTCGTTGATGAGTAGGCG	0.283	0.181	0.272	-0.187	0.691	0.143	-0.535	-0.179
GTTGCTAGGTCAGGTTGGTCAGCTAACGGGTACG	3.23	2.74	4.18	0.0427	1.4	2.02	1.06	0.821
GCTCCTAGGTCAACTGATGGTCAGCTAAAGCTCG	3.8	5.76	5.88	2.02	3.77	3.15	1.7	0.601
TAGCCTAGGACATGGGCCAGTATACCACGCGAAC	-0.0727	-0.00552	0.0243	-0.981	-0.0222	0.476	0.11	-0.526
GCTGCTAGGTTAGGTTGGTCAGCTAACGGGTACG	0.8	0.0162	0.355	0.0127	-0.131	0.0584	-0.34	0.253
GCTATTAGTTGACAGGGCAACCGAATGATTCTCG	0.837	0.251	0.693	0.605	0.324	-0.129	-0.0185	-0.0905
ATCGAAAGGTCGTGAGGTGAGTAGACAGAAAGGC	2.99	4.61	3.94	1.15	5.39	3.28	1.3	0.659
TGATATAGGTAAAGGTGAAAGTCGAACGATATGA	1.61	1.55	1.43	-0.501	2.09	1.57	-0.161	-0.09
ATCTCTAGGTAACAAGTTAAGTGAAAGAGAGGAC	0.585	0.726	0.704	-0.00477	0.663	1.29	0.846	0.307
ATATGTTGGTTATCGGGTCATTCAGTTTGCGCAT	2.89	2.24	1.97	1.61	2.56	3.26	3.07	4
TCTTCTAGGTCAGTTGGTCAGCTAACGAGCTGCC	3.05	3.26	4.08	1.65	1.62	2.19	1.58	0.514
TCATATAGGTAATACCGGTGAAAGTCGGCATCTA	-0.00712	0.24	0.212	1.35	0.935	0.246	0.113	-0.092
CGTCAAAGTTCAATGTAACGTAACAGAAAGCAGC	3.56	4.82	5.45	4.69	3.78	1.64	-0.0537	3.96
CAAACTAGGTCACGAAAGGTCAAGGTCGAATGAC	6.07	7.93	8.86	2.21	8	5.14	3.71	4.2
CCGACTGGGGCAGAAGGTTACCATAAGCCAGCCC	1.53	1.14	0.806	-0.593	1.04	0.31	-0.571	0.083
CCGTACGGGTCACGAGGTTATAGCACGACGAGCG	4.11	6.39	5.81	1.55	7.62	3.75	0.803	1.75
TCAAGCAGGCCAGAGGGTCACTCAAGAGGTACGG	2.73	2.61	2.21	0.592	2.67	1.68	-0.21	0.557
CCTAGCAGGCCAGGGGCACTCAAGCATTTCGCTT	-0.0718	-0.38	-0.0557	-1.12	-0.341	-0.336	-1.01	-0.769
